These results are taken from PubChem BioAssay.

The source made the active and inactive calls. Unless noted, the rule behind the calls is not given here.

Test [1] can be described thus: compounds binding Alexa647 anti-His antibody – biochemical, small-molecule microarray, 635 nm fluorescence, artefact control for SMM control protein annotation, primary screen (AID 1128).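 Note: score merges feature fluorescence with signal-to-noise for each printed compound spot.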 Conditions: higher = more signal.
Test [2] deals with Human papillomavirus type 1a E7 protein (residues 1-88). Kind of test: HPV1a E7 small-molecule binders, primary screen, biochemical, small-molecule microarray, residues 1-88, 635 nm (AID 1129). Conditions: small-molecule microarray binding, fluorescence 635 nm; higher = more signal.
Test [3] addresses Focal adhesion kinase 1 (Homo sapiens) (UniProt Q05397). Kind of test: PTK2 protein binding on printed compound slides – biochemical, small-molecule microarray, 635/667 nm fluorescence, BSA, DTT, primary screen (AID 1130).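 Note: composite of spot emission at 667 nm and signal to noise over triplicate slides.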 Particulars: 635 nm fluorescence, higher = more signal.
In test [4] the test system is Fibrinogen (Alexa647-labelled). Nature of the test: Alexa647-fibrinogen binding to printed small molecules – biochemical, small-molecule microarray, 635/667 nm fluorescence, artefact control for SMM control-protein annotation, profiling panel (AID 1131).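 Note: z-score merges 667 nm fluorescence with per-spot signal-to-noise over triplicate slides.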 Particulars: fibrinogen-A647 binding fluorescence, higher = more signal.
For test [5], the target named is Follistatin (Homo sapiens) (UniProt P19883). Kind of test: FST protein binding to printed compounds – biochemical, small-molecule microarray, 635/667 nm fluorescence, primary screen (AID 1132). Particulars: 635 nm fluorescence, higher = more signal.
Chain of Follistatin (Homo sapiens) (P19883 whole entry, looked up): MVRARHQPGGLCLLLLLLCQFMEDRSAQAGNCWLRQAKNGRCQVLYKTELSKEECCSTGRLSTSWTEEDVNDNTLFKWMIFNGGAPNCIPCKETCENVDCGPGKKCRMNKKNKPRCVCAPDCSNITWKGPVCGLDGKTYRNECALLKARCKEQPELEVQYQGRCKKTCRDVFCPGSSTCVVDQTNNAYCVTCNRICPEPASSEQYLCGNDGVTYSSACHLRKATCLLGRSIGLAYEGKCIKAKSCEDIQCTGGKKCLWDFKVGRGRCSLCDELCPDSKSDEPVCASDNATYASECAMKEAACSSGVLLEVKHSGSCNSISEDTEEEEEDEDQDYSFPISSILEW
Test [6] has as its target Fibroblast growth factor 2 (Homo sapiens) (UniProt P09038). Kind of test: basic fibroblast growth factor binding to printed compounds – biochemical, small-molecule microarray, 635/667 nm fluorescence, primary screen (AID 1133). Particulars: FGF2, fluorescence 635/667, higher = more signal.
A short description of test [7]: JC-1 mitochondrial potential readout, lung cancer cells – cell-based, A549, JC-1 fluorescence, basal, 24 h, 100 nL, profiling panel (AID 1138).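 Note: A549 lung adenocarcinoma cells under basal conditions with no added stimulus; test concentration not given here.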 Conditions: higher = more signal.
Test [8] deals with Lefty1. Nature of the test: Lefty1 protein binding to printed compounds – biochemical, small-molecule microarray, 635/667 nm fluorescence, primary screen (AID 1139). Conditions: fluorescence 635/667, higher = more signal.
The test system of test [9] is wheat germ agglutinin (Triticum aestivum), Alexa647-labelled. Nature of the test: Alexa647-WGA lectin binding to printed small molecules – biochemical, small-molecule microarray, 635/667 nm fluorescence, artefact control for SMM control-protein annotation, profiling panel (AID 1140).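 Note: score merges 667 nm feature emission with signal to noise over triplicate slides.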 Conditions: WGA-A647 binding, 635 nm fluorescence, higher = more signal.
Test [10] addresses Luciferin 4-monooxygenase (Photinus pyralis) (UniProt P08659). Nature of the test: inhibition of purified Photinus pyralis luciferase – biochemical, luminescence, purified enzyme, 2006 set, primary screen (AID 1141).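 Note: cell-free assay with purified firefly luciferase at 100 ng per well in PBS; test concentration not given here.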 Particulars: purified firefly luciferase, SteadyGlo luminescence, 30 min; higher = more signal, called active from +8 up or from −8 down.
In test [11] the test system is Wnt5a (protein binding on small-molecule microarray). Nature of the test: small molecules binding Wnt5a protein – biophysical, small-molecule microarray, 635/667 nm fluorescence, primary screen (AID 1142).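 Note: fluorescence read at 667 nm with signal to noise per printed feature.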 Particulars: 635 nm fluorescence, higher = more signal.
Test [12] is described as follows: ATP-based viability of Huh7 replicon cells – cell-based, CellTiter-Glo luminescence, basal, 48 h, cytotoxicity control for HCV replication inhibitor project, primary screen (AID 1143).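 Note: Huh7 hepatoma cells carrying a hepatitis C replication reporter with no stimulus; test concentration not given here.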 Conditions: higher = more signal, called active from +8 up or from −8 down. (In general: In antiviral work, replicon cells carry a viral genome segment that copies itself.)
Test [13] in a line: Pseudomonas biofilm growth suppression – PAO1 strain, BacTiter-Glo luminescence, LB-PBS, primary screen (AID 1144). Conditions: P. aeruginosa PAO1 biofilm, 12 h, higher = more signal.
Test [14] can be described thus: basal CRE-LacZ reporter activity in PC12 – cell-based, unstimulated, primary screen (AID 1145). Conditions: no forskolin, luminescence, 4.5 h, higher = more signal, called active from +8 up or from −8 down.
Test [15] in a line: forskolin-driven CRE-LacZ activity in PC12 – cell-based, CRE-LacZ reporter, forskolin-stimulated, primary screen (AID 1146).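 Note: PC12 cells with 6xCRE LacZ reporter stimulated by forskolin 10 µM; beta-galactosidase reporter signal reflecting CREB driven transcription.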 Conditions: luminescence, 4.5 h, higher = more signal, called active from +8 up or from −8 down.
Test [16] has as its target Streptavidin (Streptomyces avidinii) (UniProt P22629). Kind of test: compounds binding control protein streptavidin – biophysical, small-molecule microarray, 635/667 nm fluorescence, artefact control for SMM compound annotation, primary screen (AID 1147).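 Note: signal reflects streptavidin binding to arrayed compounds as a control protein.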 Conditions: higher = more signal.
The nature of test [17]: probe aInhba binding on compound microarray – biochemical, small-molecule microarray, 635/667 nm fluorescence, primary screen (AID 1148).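 Note: score merges 667nm spot fluorescence with signal-to-noise for antibody binding to printed compounds.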 Particulars: higher = more signal.
Test [18] concerns the target Torsin-1A (Homo sapiens) (UniProt O14656). Nature of the test: TOR1A wild-type binding on microarray – cell lysate, small-molecule microarray, lysate, 635/667 nm, primary screen (AID 1149). Conditions: COS7 hTOR1A-WT lysate, 635 nm fluorescence, higher = more signal.
Test [19] shares this target. Nature of the test: torsin A mutant lysate binding on microarrays – cell lysate, small-molecule microarray, COS7 lysate, 635/667 nm fluorescence, primary screen (AID 1150).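 Note: score pools 667 nm emission and signal to noise measuring lysate protein binding.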 Particulars: COS7 hTOR1A mutant lysate, 635 nm fluorescence, higher = more signal.
In test [20] the test system is Sonic hedgehog protein (Shh). Nature of the test: Sonic hedgehog microarray binding compounds – biochemical, small-molecule microarray, 635/667 nm fluorescence, primary screen (AID 1151).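 Note: Shh protein binding to compounds spotted on small-molecule microarray slides; score combines spot fluorescence intensity with signal-to-noise across triplicate slides.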 Conditions: 635 nm fluorescence, higher = more signal.

Chain of Torsin-1A (Homo sapiens) (O14656 whole entry, looked up): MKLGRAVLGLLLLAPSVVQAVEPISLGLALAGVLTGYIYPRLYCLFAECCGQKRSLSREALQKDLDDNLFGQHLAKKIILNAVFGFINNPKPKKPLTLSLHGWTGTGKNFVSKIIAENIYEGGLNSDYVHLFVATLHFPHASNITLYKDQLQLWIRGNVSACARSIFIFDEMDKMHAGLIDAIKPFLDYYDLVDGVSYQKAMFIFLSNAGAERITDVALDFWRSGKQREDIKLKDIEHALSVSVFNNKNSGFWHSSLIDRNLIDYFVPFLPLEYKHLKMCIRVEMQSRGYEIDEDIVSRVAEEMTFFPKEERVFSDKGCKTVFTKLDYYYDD
Chain of Focal adhesion kinase 1 (Homo sapiens) (Q05397 whole entry, looked up): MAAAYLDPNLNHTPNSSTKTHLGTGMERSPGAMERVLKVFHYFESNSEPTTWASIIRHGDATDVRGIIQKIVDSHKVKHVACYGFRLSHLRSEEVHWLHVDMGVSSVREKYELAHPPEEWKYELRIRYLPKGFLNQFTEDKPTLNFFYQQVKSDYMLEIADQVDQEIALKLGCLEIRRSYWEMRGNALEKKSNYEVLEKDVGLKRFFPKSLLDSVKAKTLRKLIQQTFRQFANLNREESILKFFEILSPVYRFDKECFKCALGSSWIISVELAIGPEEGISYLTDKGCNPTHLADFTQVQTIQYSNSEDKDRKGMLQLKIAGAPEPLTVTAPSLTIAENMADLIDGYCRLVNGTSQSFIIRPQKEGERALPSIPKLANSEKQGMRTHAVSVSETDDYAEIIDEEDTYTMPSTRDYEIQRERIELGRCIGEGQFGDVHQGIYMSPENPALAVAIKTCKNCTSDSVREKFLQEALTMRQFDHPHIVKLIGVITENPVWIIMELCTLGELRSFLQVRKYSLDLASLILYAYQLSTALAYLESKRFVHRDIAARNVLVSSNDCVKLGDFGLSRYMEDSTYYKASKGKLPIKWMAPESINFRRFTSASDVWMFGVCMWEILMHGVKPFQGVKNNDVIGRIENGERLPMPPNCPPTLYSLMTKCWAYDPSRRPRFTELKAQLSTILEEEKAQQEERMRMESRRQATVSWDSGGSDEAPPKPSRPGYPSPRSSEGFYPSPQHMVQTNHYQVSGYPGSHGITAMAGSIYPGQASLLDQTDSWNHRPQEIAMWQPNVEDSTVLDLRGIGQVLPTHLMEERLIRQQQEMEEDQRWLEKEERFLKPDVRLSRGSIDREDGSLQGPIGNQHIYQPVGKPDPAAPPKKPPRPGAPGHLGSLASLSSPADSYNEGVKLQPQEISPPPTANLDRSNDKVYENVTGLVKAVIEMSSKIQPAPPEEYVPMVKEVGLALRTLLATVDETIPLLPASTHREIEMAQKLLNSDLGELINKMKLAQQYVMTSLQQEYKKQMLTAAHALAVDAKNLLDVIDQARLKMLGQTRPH
Chain of Luciferin 4-monooxygenase (Photinus pyralis) (P08659 whole entry, looked up): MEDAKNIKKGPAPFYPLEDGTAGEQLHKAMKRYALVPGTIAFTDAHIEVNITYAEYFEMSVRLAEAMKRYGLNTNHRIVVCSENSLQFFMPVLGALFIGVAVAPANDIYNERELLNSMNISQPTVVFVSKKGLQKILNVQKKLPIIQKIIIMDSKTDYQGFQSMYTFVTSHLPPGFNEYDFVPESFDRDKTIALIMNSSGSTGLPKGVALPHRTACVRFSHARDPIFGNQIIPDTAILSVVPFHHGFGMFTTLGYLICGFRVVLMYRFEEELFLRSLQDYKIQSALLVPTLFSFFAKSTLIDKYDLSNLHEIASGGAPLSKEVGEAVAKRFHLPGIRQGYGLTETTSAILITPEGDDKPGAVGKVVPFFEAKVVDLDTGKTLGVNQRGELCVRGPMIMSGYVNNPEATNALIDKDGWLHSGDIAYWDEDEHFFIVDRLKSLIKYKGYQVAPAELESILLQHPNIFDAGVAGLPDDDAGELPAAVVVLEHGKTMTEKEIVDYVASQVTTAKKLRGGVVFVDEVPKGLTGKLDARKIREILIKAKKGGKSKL
Chain of Fibroblast growth factor 2 (Homo sapiens) (P09038 whole entry, looked up): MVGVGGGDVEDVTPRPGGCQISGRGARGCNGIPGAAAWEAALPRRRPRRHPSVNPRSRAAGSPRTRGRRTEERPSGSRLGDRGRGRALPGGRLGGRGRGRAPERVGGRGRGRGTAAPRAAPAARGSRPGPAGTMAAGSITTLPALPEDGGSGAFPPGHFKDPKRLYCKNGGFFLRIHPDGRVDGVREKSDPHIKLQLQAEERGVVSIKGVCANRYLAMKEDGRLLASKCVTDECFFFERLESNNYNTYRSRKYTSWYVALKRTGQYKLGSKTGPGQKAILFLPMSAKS
Chain of Streptavidin (Streptomyces avidinii) (P22629 whole entry, looked up): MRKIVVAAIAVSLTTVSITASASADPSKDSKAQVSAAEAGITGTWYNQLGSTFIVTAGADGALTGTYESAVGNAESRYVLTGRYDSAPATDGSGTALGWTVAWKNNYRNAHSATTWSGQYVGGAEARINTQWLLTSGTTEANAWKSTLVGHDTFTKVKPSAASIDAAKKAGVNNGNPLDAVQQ

As for `Cc1ccc(S[C@]2(C(=O)NC(C)C)CC(=O)N(C3Cc4ccccc4C3)[C@@H]2c2ccc(CO)cc2I)cc1`, the composite z-score was -0.641 in test [1]; -0.597 in test [2]; -0.602 in test [3]; -0.779 in test [4]; -0.172 in [5]; 0.188 in [6]. Also, the composite z-score in [8] was -2.2; in [9] it was -0.412; in test [11] it was -0.511; in [16], -0.959; in test [17], -0.355; in test [18] it was -1.49. For the same compound, the figures for the composite z-score in [19] and in test [20] were -0.009 and -0.274, respectively. Also, the z-score in test [7] is 1.37; in test [10], 0.507 (inactive); in test [12], -1.83 (inactive); in [13] it was -0.0878 (inactive); in [14], 0.622 (inactive); in [15], 1.28 (inactive).

With `COC(=O)[C@]1(CCS(=O)(=O)c2ccccc2)N=C(c2ccc(OCCCO)cc2)O[C@@H]1c1ccccc1CN=[N+]=[N-]`, the composite z-score in test [1] is 1.15; in test [2], 1.23; in [3], 1.34; in test [4] it was 0.954; in test [5] it was 1.35; in test [6] it was 0.807. For the same compound, the composite z-score in test [8] is 0.293; in test [9], 0.528; in [11] it was 0.419; in test [16], 0.379; in test [17], 0.0655; in [18] it was 1.33. The composite z-score in [19] was determined as 0.69; in test [20] it was 0.738. Also, the z-score in test [7] was 0.332; in test [10] it was -0.587 (inactive); in test [12] it was -4.23 (inactive); in [13] it was -0.32 (inactive); in test [14], 1.73 (inactive); in [15], -1.37 (inactive).

`COc1ccc([Si](C)(C)[C@H]2[C@H](CCn3cc([C@H](O)c4ccccc4)nn3)O[C@@]3(C(=O)N(Cc4cccc(N5C(=O)c6cccc7cccc5c67)c4)c4ccccc43)[C@@H]2C)cc1`: the composite z-score in test [1] is -0.953; in test [2], -0.859; in test [3], -0.435; in [4] it was -0.678; in test [5], -1.64; in test [6], -1.03. For the same compound, the composite z-score in [8] is -1.36; in test [9], -0.76; in test [11], -0.302; in [16], -0.713; in [17] it was -0.176; in test [18], -0.601. Moreover, the figures for the composite z-score in [19] and in [20] were -0.437 and -0.0819, respectively. Also, the z-score is 0.647 in test [7]; 0.119 (inactive) in [10]; -3.31 (inactive) in test [12]; 0.789 (inactive) in test [13]; -0.142 (inactive) in [14]; 1.01 (inactive) in [15].

Regarding `CN(C)CCCNC(=O)[C@@H]1c2ccccc2C(=O)N(Cc2ccc(OC(F)(F)F)cc2)[C@H]1c1ccc(CO)cc1`, the composite z-score is 0.21 in test [1]; 0.701 in [2]; 0.0807 in test [3]; 0.18 in [4]; 1.18 in [5]; -0.22 in test [6]. Also, the composite z-score was 0.9 in test [8]; -0.374 in test [9]; 0.0246 in test [11]; 0.121 in test [16]; -0.128 in test [17]; -0.116 in test [18]. The results for the composite z-score in [19] and in [20] were 0.151 and 2.18, respectively. For the same compound, the z-score was 0.311 in [7]; 1.15 (inactive) in test [10]; -1.35 (inactive) in [12]; -1.42 (inactive) in [13]; -0.114 (inactive) in [14]; 0.77 (inactive) in test [15].

As for `CN1C(=O)[C@@]2(CCS(=O)(=O)c3ccccc3)N=C(c3ccc(OCCCO)cc3)O[C@H]2c2ccccc21`, the composite z-score in [1] came to 3.54; in test [2], 1.26; in [3], 0.582; in [4], 0.974; in [5] it was 1.29; in [6], 0.394. Besides, the composite z-score is 0.358 in test [8]; 1.01 in test [9]; 0.388 in test [11]; 1.8 in test [16]; -0.0384 in test [17]; 1.55 in [18]. Further, the values for the composite z-score in test [19] and in test [20] were 0.397 and 0.203, respectively. The z-score in [7] is 1.15; in [10], -0.899 (inactive); in test [12] it was -4.49 (inactive); in test [13], -0.413 (inactive); in test [14] it was 0.0918 (inactive); in [15], -0.196 (inactive).
